What all share (settings): mRNA level, 48 h; actives raise or lower the signal
Read-out in test [1]: Bcl-2 (BAX) gene, BAX (gene 581)
The test can be described thus: LTEA_HepaRG_BAX: Life Technologies and Expression Analysis (LTEA) Assay for Bcl-2 (BAX) gene using HepaRG (AID 2283470). A digest of the protocol:
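Gene expression measured by Fluidigm qRT-PCR with three housekeeping genes for normalisation. HepaRG cells, plated 48 h beforehand, treated 48 h at up to 100 uM (8-point, half-log) in 0.5% DMSO. Bidirectional fitting versus DMSO.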

Read-out in test [2]: adenosine kinase (ADK) gene, ADK (gene 132)
The test can be described thus: LTEA_HepaRG_ADK: Life Technologies and Expression Analysis (LTEA) Assay for adenosine kinase (ADK) gene using HepaRG (AID 2283471). A digest of the protocol:
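Read-out is ADK transcript level measured by qRT-PCR and normalised to three housekeeping genes. Cells are human HepaRG, dosed for 48 h at up to 100 uM in 0.5% DMSO. Gain or loss of signal is fitted against DMSO controls.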

Read-out in test [3]: Alpha-fetoprotein (AFP) gene, AFP (gene 174)
The test is described as follows: LTEA_HepaRG_AFP: Life Technologies and Expression Analysis (LTEA) Assay for Alpha-fetoprotein (AFP) gene using HepaRG (AID 2283472). An outline of the steps: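 AFP transcript measured by TaqMan qRT-PCR with three housekeeping genes for normalization, after 48 h chemical treatment of HepaRG cells (top 100 uM, half-log steps, 0.5% DMSO). Gain or loss fitted against vehicle.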

Read-out in the next test: BCL2L11 (gene 10018)
The test can be described thus: LTEA_HepaRG_BCL2L11: Life Technologies and Expression Analysis (LTEA) Assay for Bcl-2 (BCL2L11) gene using HepaRG (AID 2283473). An outline of the steps: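 Human hepatic HepaRG cultures are treated 48 h with test chemicals (maximum 100 uM, 0.5% DMSO vehicle). Expression of BCL2L11 is measured by qRT-PCR against ACTB, GAPDH and POLR2A, with activity in either direction scored relative to vehicle.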

Read-out in test [4]: Apolipoprotein A-V (APOA5) gene, APOA5 (gene 116519)
The test is described as follows: LTEA_HepaRG_APOA5: Life Technologies and Expression Analysis (LTEA) Assay for Apolipoprotein A-V (APOA5) gene using HepaRG (AID 2283474). A digest of the protocol:
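Concentration-response of APOA5 expression in HepaRG: eight half-log doses to 100 uM, 48 h, qRT-PCR normalized to ACTB/GAPDH/POLR2A, bidirectional fitting with 0.5% DMSO as baseline.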

Read-out in test [5]: Apoptosis regulator Bcl-2 (Homo sapiens) (UniProt P10415)
The test can be described thus: LTEA_HepaRG_BCL2: Life Technologies and Expression Analysis (LTEA) Assay for Bcl-2 gene using HepaRG (AID 2283475). An outline of the steps: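 qRT-PCR of BCL2 transcript, normalized to three housekeeping genes (ACTB, GAPDH, POLR2A), after 48 h chemical exposure of HepaRG cells; concentrations top 100 uM with half-log dilutions, 0.5% DMSO vehicle, duplicates; changes up or down fitted relative to vehicle.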

Read-out in test [6]: Bcl-2 (BID) gene, BID (gene 637)
The test can be described thus: LTEA_HepaRG_BID: Life Technologies and Expression Analysis (LTEA) Assay for Bcl-2 (BID) gene using HepaRG (AID 2283476). An outline of the steps: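 Duplicate 48 h treatments of HepaRG cells in serum-free induction medium spanned 100 uM downward in half-log steps, 0.5% DMSO. Transcript change quantified by qRT-PCR against three housekeeping genes, fitted up or down versus DMSO.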

Read-out in a further test: Caspase-3 (Homo sapiens) (UniProt P42574)
The test can be described thus: LTEA_HepaRG_CASP3: Life Technologies and Expression Analysis (LTEA) Assay for cysteine-aspartic acid protease (CASP3) using HepaRG (AID 2283477). A digest of the protocol:
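Transcript-level assay: CASP3 mRNA in human HepaRG after 48 h treatment, eight half-log concentrations from 100 uM in 0.5% DMSO, quantified by qRT-PCR.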

Read-out in test [7]: Cytochrome P450 (CYP24A1), CYP24A1 (gene 1591)
The test can be described thus: LTEA_HepaRG_CYP24A1: Life Technologies and Expression Analysis (LTEA) Assay for Cytochrome P450 (CYP24A1) using HepaRG (AID 2283478). A digest of the protocol:
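Gene expression of CYP24A1 by TaqMan qRT-PCR in HepaRG after 48 h treatment, highest concentration 100 uM; activity fitted in both directions relative to DMSO vehicle.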

Read-out in test [8]: Cytochrome P450 (CYP1A2), CYP1A2 (gene 1544)
The test can be described thus: LTEA_HepaRG_CYP1A2: Life Technologies and Expression Analysis (LTEA) Assay for Cytochrome P450 (CYP1A2) using HepaRG (AID 2283479). An outline of the steps:
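In duplicate wells, HepaRG cultures maintained in 0.5% DMSO were treated 48 h across an 8-point, half-log series topping at 100 uM; phenobarbital (1 mM) served as induction control. Expression was read by qRT-PCR.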

Read-out in test [9]: cysteine-aspartic acid protease (CASP8), CASP8 (gene 841)
The test can be described thus: LTEA_HepaRG_CASP8: Life Technologies and Expression Analysis (LTEA) Assay for cysteine-aspartic acid protease (CASP8) using HepaRG (AID 2283480). An outline of the steps: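 Concentration-response in duplicate up to 100 uM (half-log steps, 0.5% DMSO) on differentiated HepaRG cultures for 48 h. Expression change of CASP8 mRNA is determined by TaqMan qRT-PCR with housekeeping-gene normalization.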

Read-out in test [10]: Cytochrome P450 (CYP2B6), CYP2B6 (gene 1555)
The test can be described thus: LTEA_HepaRG_CYP2B6: Life Technologies and Expression Analysis (LTEA) Assay for Cytochrome P450 (CYP2B6) using HepaRG (AID 2283481). A digest of the protocol:
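Human HepaRG, 48 h dosing, 0.5% DMSO vehicle, top dose 100 uM. CYP2B6 transcript by qRT-PCR, housekeeping-normalized, bidirectional curve fit.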

Read-out in test [11]: Cytochrome P450 2C19 (Homo sapiens) (UniProt P33261)
The test can be described thus: LTEA_HepaRG_CYP2C19: Life Technologies and Expression Analysis (LTEA) Assay for CYP2C19 using HepaRG (AID 2283482). An outline of the steps: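 Endpoint: CYP2C19 mRNA change, bidirectional fit vs 0.5% DMSO. Cells: HepaRG, 48 h exposure, eight-point series topping at 100 uM. Quantitation: qRT-PCR normalized to ACTB, GAPDH, POLR2A.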

Read-out in a further test: CYP2C9 (gene 1559)
The test is described as follows: LTEA_HepaRG_CYP2C9: Life Technologies and Expression Analysis (LTEA) Assay for CYP2C9 using HepaRG (AID 2283484). A digest of the protocol:
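Eight-point concentration-response (highest 100 uM, half-log dilutions) in HepaRG cells for 48 h; CYP2C9 expression by qRT-PCR normalized to ACTB, GAPDH, POLR2A. Bidirectional fit, DMSO baseline.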

Read-out in the next test: CYP2E1 (gene 1571)
The test can be described thus: LTEA_HepaRG_CYP2E1: Life Technologies and Expression Analysis (LTEA) Assay for CYP2E1 using HepaRG (AID 2283485). An outline of the steps: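 CYP2E1 transcript measured by Fluidigm qRT-PCR against three housekeeping genes in human HepaRG cells treated 48 h (top 100 uM, half-log steps, 0.5% DMSO vehicle). Gain or loss fitted relative to DMSO baseline.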

Read-out in the next test: CYP4A11 (gene 1579)
The test is described as follows: LTEA_HepaRG_CYP4A11: Life Technologies and Expression Analysis (LTEA) Assay for CYP4A11 using HepaRG (AID 2283486). A digest of the protocol:
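Human hepatic HepaRG cultures receive duplicate 48 h exposures across a concentration-response series topping at 100 uM. Expression changes in CYP4A11 are measured by qRT-PCR relative to DMSO controls.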

Read-out in test [12]: Cytochrome P450 3A4 (Homo sapiens) (UniProt P08684)
The test can be described thus: LTEA_HepaRG_CYP3A4: Life Technologies and Expression Analysis (LTEA) Assay for CYP3A4 using HepaRG (AID 2283487). A digest of the protocol:
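HepaRG, 48 h exposure, 8-pt CRC from 100 uM (half-log), 0.5% DMSO, duplicates; serum-free induction medium. Readout: CYP3A4 mRNA, qRT-PCR, ACTB/GAPDH/POLR2A normalization. Bidirectional fit vs DMSO.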

Read-out in test [13]: DNA damage-inducible transcript 3 (DDIT3), DDIT3 (gene 1649)
The test can be described thus: LTEA_HepaRG_DDIT3: Life Technologies and Expression Analysis (LTEA) Assay for DNA damage-inducible transcript 3 (DDIT3) using HepaRG (AID 2283488). An outline of the steps:
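DDIT3 transcript was quantified by qRT-PCR with ACTB/GAPDH/POLR2A normalization after 48 h chemical treatment of differentiated HepaRG cells in 0.5% DMSO. Dosing was eight-point, half-log, top 100 uM, duplicate wells. Curves fitted bidirectionally versus DMSO.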

Read-out in test [14]: Pro-epidermal growth factor (Homo sapiens) (UniProt P01133)
The test is described as follows: LTEA_HepaRG_EGF: Life Technologies and Expression Analysis (LTEA) Assay for Epidermal growth factor (EGF) using HepaRG (AID 2283489). A digest of the protocol: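 Concentration-response mRNA assay: HepaRG cells dosed 48 h (max 100 uM, 0.5% DMSO), EGF measured by qRT-PCR and normalized to ACTB/GAPDH/POLR2A.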

Read-out in the next test: CYP2C8 (gene 1558)
The test is described as follows: LTEA_HepaRG_CYP2C8: Life Technologies and Expression Analysis (LTEA) Assay for CYP2C8 using HepaRG (AID 2283483). An outline of the steps: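 This is a transcriptional endpoint in HepaRG cultures: 48 h exposure, highest concentration 100 uM. CYP2C8 mRNA is quantified by TaqMan qRT-PCR.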

The values that follow come from PubChem BioAssay (EPA / NIEHS).

SMILES strings stand for the structures. Active and inactive are the calls of the source. How the source made its calls: active means hit-call score of the fitted dose curve at least 0.9, where 1 is the maximum; inactive means score below 0.9.

Chain of Cytochrome P450 2C19 (Homo sapiens) (P33261 whole entry, looked up): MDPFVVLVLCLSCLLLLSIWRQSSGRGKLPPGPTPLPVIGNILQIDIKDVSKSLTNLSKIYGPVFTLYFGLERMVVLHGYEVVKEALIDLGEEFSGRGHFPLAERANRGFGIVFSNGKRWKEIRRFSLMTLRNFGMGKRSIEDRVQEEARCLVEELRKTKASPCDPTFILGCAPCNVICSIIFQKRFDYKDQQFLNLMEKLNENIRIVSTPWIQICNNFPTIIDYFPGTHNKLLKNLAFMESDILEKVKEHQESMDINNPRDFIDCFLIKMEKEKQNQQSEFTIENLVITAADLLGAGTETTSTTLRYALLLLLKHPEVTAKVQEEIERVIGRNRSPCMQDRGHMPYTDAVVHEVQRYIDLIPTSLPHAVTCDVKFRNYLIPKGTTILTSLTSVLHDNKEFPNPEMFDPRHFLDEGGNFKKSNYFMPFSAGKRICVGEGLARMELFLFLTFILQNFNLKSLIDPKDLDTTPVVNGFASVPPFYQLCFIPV
Chain of Apoptosis regulator Bcl-2 (Homo sapiens) (P10415 whole entry, looked up): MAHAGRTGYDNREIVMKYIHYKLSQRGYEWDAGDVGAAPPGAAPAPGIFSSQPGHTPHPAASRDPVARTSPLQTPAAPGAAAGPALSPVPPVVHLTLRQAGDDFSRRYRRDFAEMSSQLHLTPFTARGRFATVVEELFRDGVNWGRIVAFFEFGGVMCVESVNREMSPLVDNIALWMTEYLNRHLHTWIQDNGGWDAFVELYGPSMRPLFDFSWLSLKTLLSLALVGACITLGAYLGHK
Chain of Cytochrome P450 3A4 (Homo sapiens) (P08684 whole entry, looked up): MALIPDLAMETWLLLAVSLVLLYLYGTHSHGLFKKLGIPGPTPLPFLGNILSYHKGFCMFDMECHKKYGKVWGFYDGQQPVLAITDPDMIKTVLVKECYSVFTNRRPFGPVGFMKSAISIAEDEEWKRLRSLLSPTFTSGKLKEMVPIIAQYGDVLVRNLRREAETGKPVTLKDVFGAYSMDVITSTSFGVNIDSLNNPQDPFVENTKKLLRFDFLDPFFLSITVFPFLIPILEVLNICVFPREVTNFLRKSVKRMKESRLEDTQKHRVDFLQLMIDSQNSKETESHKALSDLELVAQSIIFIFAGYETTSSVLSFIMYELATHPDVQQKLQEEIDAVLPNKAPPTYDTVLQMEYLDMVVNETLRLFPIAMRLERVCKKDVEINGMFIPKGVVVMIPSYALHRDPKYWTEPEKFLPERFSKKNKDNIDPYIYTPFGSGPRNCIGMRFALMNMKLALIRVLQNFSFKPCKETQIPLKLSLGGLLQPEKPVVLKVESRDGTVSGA
Chain of Caspase-3 (Homo sapiens) (P42574 whole entry, looked up): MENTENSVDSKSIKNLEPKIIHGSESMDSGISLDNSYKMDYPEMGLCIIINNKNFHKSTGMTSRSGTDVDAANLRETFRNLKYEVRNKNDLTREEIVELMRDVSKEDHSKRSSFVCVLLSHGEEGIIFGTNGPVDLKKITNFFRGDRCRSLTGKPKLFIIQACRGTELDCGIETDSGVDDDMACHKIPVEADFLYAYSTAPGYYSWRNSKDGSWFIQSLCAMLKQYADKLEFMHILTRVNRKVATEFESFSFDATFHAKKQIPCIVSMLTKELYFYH

Take `CCCN(CC)CC1COC2(CCC(C(C)(C)C)CC2)O1` (configuration not stated): the call (in [1]; in [2]; in [3]; with BCL2L11 (gene 10018); in [4]; in test [5]) was inactive. Moreover, the outcome (in [6]; with Caspase-3 (Homo sapiens); in test [7]; in test [8]; in test [9]; in test [11]) was inactive. Further, the compound was called inactive (with CYP2C9 (gene 1559); with CYP2E1 (gene 1571); with CYP4A11 (gene 1579); in test [12]; in test [13]; in [14]). Also, the AC50 in test [10] is 50 µM (active).

Consider `CS(=O)(=O)c1ccc(C(=O)C2C(=O)CCCC2=O)c([N+](=O)[O-])c1`, for which the outcome (in test [1]; in test [2]; in test [3]; in the test with BCL2L11 (gene 10018); in test [4]; in test [5]) was inactive. In addition, the compound was classed as inactive (in test [6]; with Caspase-3 (Homo sapiens); in [7]; in test [9]; in test [10]; in test [11]). Also, the compound was classed as inactive (with CYP2C9 (gene 1559); in the test with CYP2E1 (gene 1571); with CYP4A11 (gene 1579); in [12]; in test [13]; in test [14]). Further, in [8], the AC50 was 18.4 µM (active).

Take `CNC(=O)N(C)c1nnc(C(C)(C)C)s1`: the result (in test [1]; in test [2]; in test [3]; with BCL2L11 (gene 10018); in test [4]; in [5]) was inactive. The outcome (in [6]; with Caspase-3 (Homo sapiens); in test [7]; in test [9]; in test [11]; with CYP2C8 (gene 1558)) was inactive. The result (with CYP2C9 (gene 1559); in the test with CYP4A11 (gene 1579); in test [12]; in test [13]; in test [14]) was inactive. Besides, the AC50 in test [8] was 50 µM (active); in test [10], 31.6 µM (active).
